Read-out in assay [1]: Interleukin-1 alpha (IL1a), IL1A (gene 3552)
Description: BSK_LPS_IL1a: BioMAP Diversity Plus: LPS Assay for Interleukin-1 alpha (IL1a) Biomarker Activity (AID 2283080). The note with it: primary human HUVEC with PBMC; actives raise or lower the signal. In short, it runs like this: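 Measured: IL-1 alpha via ELISA at 24 h in LPS-activated human umbilical vein endothelium–PBMC co-culture. Baseline: DMSO, bidirectional fitting.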

Read-out in assay [2]: Monocyte Chemoattractant Protein-1 (MCP1), CCL2 (gene 6347)
The assay is described as follows: BSK_LPS_MCP1: BioMAP Diversity Plus: LPS Assay for Monocyte Chemoattractant Protein-1 (MCP1) Biomarker Activity (AID 2283081).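 As to AC50: secreted MCP-1 protein quantified by ELISA in culture supernatant.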 The note with it: primary human HUVEC with PBMC; actives raise or lower the signal. Summed up: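 LPS-stimulated HUVEC/PBMC co-culture; chemical, 24 h; MCP-1 by ELISA; bidirectional fit vs DMSO; cytotoxicity via SRB (0.1% stain, 10% TCA fix, 560 nm) in parallel wells.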

The nature of assay [3]: BSK_LPS_PGE2: BioMAP Diversity Plus: LPS Assay for Prostaglandin E2 (PGE2) Biomarker Activity (AID 2283082).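 As to AC50: secreted prostaglandin E2 measured by ELISA in LPS-stimulated co-culture.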 The note with it: primary human HUVEC with PBMC; actives raise or lower the signal. In short, it runs like this: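 ELISA read-out of PGE2 from human umbilical vein endothelial cells co-cultured with peripheral blood mononuclear cells under LPS, 24 h post-dose. Gain or loss of signal scored relative to DMSO baseline.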

Read-out in assay [4]: Macrophage colony-stimulating factor (MCSF), CSF1 (gene 1435)
Description: BSK_LPS_MCSF: BioMAP Diversity Plus: LPS Assay for Macrophage colony-stimulating factor (MCSF) Biomarker Activity (AID 2283083). The note with it: primary human HUVEC with PBMC; actives raise or lower the signal. Summed up: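 Compound is added to a human vascular primary co-culture of umbilical vein endothelium and blood mononuclear cells. After 24 h, M-CSF is quantified by ELISA. Signal changes are fitted in both directions against DMSO.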

Read-out in assay [5]: Tissue Factor, F3 (gene 2152)
The assay is described as follows: BSK_LPS_TissueFactor: BioMAP Diversity Plus: LPS Assay for Tissue Factor Biomarker Activity (AID 2283084). The note with it: primary human HUVEC with PBMC; actives raise or lower the signal. Summed up: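 In this co-culture system of umbilical vein endothelium with PBMC, stimulated with LPS, cell-surface CD142 is detected by ELISA at 24 h. Endpoint values derive from bidirectional fitting, DMSO serving as baseline.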

Read-out in assay [6]: Tumor necrosis factor (Homo sapiens) (UniProt P01375)
The assay is described as follows: BSK_LPS_TNFa: BioMAP Diversity Plus: LPS Assay for Tumour Necrosis Factor alpha (TNFa) Biomarker Activity (AID 2283085).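 As to AC50: TNFa protein level quantified by ELISA in the co-culture.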 The note with it: primary human HUVEC with PBMC; actives raise or lower the signal. In short, it runs like this:
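HUVEC/PBMC co-culture, LPS-stimulated; 24 h post-dose; TNFa by ELISA; gain or loss of signal fitted bidirectionally vs DMSO baseline.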

Read-out in assay [7]: Vascular cell adhesion molecule 1 (VCAM1), VCAM1 (gene 7412)
Description: BSK_LPS_VCAM1: BioMAP Diversity Plus: LPS Assay for Vascular cell adhesion molecule 1 (VCAM1) Biomarker Activity (AID 2283086). The note with it: primary human HUVEC with PBMC; actives raise or lower the signal. In short, it runs like this: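 ELISA read-out of VCAM-1 at 24 h post-dosing in an LPS-driven HUVEC/PBMC primary human co-culture; gain or loss of signal fitted bidirectionally against DMSO baseline. Cytotoxicity tracked in parallel cultures by SRB total-protein staining.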

Read-out in assay [8]: CD38, CD38 (gene 952)
Description: BSK_SAg_CD38: BioMAP Diversity Plus: SAg Assay for CD38 Biomarker Activity (AID 2283087). The note with it: primary human HUVEC with PBMC; actives raise or lower the signal. Summed up: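 Measures CD38 on a human endothelial/PBMC co-culture driven by SEB and TSST-1, 24 h after compound exposure, using ELISA with fluorescence detection; DMSO defines baseline for bidirectional curve fitting.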

Read-out in assay [9]: CD40, CD40 (gene 958)
Description: BSK_SAg_CD40: BioMAP Diversity Plus: SAg Assay for CD40 Biomarker Activity (AID 2283088). The note with it: primary human HUVEC with PBMC; actives raise or lower the signal. In short, it runs like this:
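Fluorescence ELISA read-out of CD40 from umbilical vein endothelium plus peripheral blood mononuclear cells, sampled 24 h after dosing. Values come from bidirectional curve fitting with DMSO as baseline.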

Read-out in assay [10]: CD69, CD69 (gene 969)
Description: BSK_SAg_CD69: BioMAP Diversity Plus: SAg Assay for CD69 Biomarker Activity (AID 2283089).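 As to AC50: cell surface CD69 protein quantified by ELISA with fluorescence detection.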 The note with it: primary human HUVEC with PBMC; actives raise or lower the signal. In short, it runs like this: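 HUVEC co-cultured with PBMC were dosed with chemical, and CD69 was measured by ELISA with fluorescence read-out 24 h later. Bidirectional curve fitting used DMSO as negative control and activity baseline.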

Read-out in assay [11]: Monocyte Chemoattractant Protein-1 (MCP1), CCL2 (gene 6347)
Description: BSK_SAg_MCP1: BioMAP Diversity Plus: SAg Assay for Monocyte Chemoattractant Protein-1 (MCP1) Biomarker Activity (AID 2283090). The note with it: primary human HUVEC with PBMC; actives raise or lower the signal. In short, it runs like this:
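Values derive from bidirectional fitting of ELISA-measured MCP1 against DMSO controls. Readings were taken 24 h after dosing human vascular endothelial cells co-cultured with peripheral blood mononuclear cells under superantigen stimulation.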

Read-out in assay [12]: E-selectin (Homo sapiens) (UniProt P16581)
Description: BSK_SAg_Eselectin: BioMAP Diversity Plus: SAg Assay for Eselectin Biomarker Activity (AID 2283091). The note with it: primary human HUVEC with PBMC; actives raise or lower the signal. Summed up: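 Primary human endothelial cells and peripheral blood mononuclear cells were co-cultured and exposed to chemical for 24 hours. E-selectin levels were then quantified by ELISA, with bidirectional curve fitting normalised to DMSO controls.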

Read-out in assay [13]: Monokine induced gamma interferon (MIG), CXCL9 (gene 4283)
The assay is described as follows: BSK_SAg_MIG: BioMAP Diversity Plus: SAg Assay for Monokine induced gamma interferon (MIG) Biomarker Activity (AID 2283092). The note with it: primary human HUVEC with PBMC; actives raise or lower the signal. In short, it runs like this: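 HUVEC plus human PBMC co-culture, chemicals dosed and MIG (CXCL9) quantified by ELISA at 24 h. Bidirectional curve fitting against DMSO as negative control and baseline, so both gain and loss of signal count as activity.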

The nature of assay [14]: BSK_SAg_PBMCCytotoxicity: PBMC Cytotoxicity Assessment in the BioMAP Diversity Plus: SAg Assay (AID 2283093).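 Also: fitted both ways against DMSO so a hit may be loss or gain of signal.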 The note with it: primary human HUVEC with PBMC. In short, it runs like this:
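PBMC viability by Alamar Blue reduction, fluorescence read at 546/580 nm after 6 h dye exposure. Cells were dosed 1 h before SEB plus TSST-1 activation (20 ng/mL final each), then held 90 h; endothelial/PBMC human co-culture.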

Read-out in assay [15]: Interleukin-8 (IL8), CXCL8 (gene 3576)
The assay is described as follows: BSK_SAg_IL8: BioMAP Diversity Plus: SAg Assay for Interleukin-8 (IL8) Biomarker Activity (AID 2283094). The note with it: primary human HUVEC with PBMC; actives raise or lower the signal. Summed up: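 HUVEC/PBMC co-culture, 24 h post-dose; IL-8 by ELISA. Gain or loss of signal fitted bidirectionally vs DMSO baseline.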

The nature of assay [16]: BSK_SAg_Proliferation: Cell Proliferation Assessment in the BioMAP Diversity Plus: SAg Assay (AID 2283095).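 Also: relative cell number as total protein by SRB absorbance in sub-confluent culture.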 The note with it: primary human HUVEC with PBMC. In short, it runs like this:
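HUVEC/PBMC co-culture, 96-well. TCA-fixed (10%), 0.1% SRB stain, A560 at 96 h. Protein content used as viability readout; bidirectional fitting vs DMSO control.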

A short description of assay [17]: BSK_SAg_SRB: Viability Assessment in the BioMAP Diversity Plus: SAg Assay (AID 2283096).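 Also: cells read one day after compound addition; hits may be either gain or loss of signal compared with DMSO.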 The note with it: primary human HUVEC with PBMC. In short, it runs like this:
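Compounds were added to a human vascular co-culture of umbilical vein endothelium and PBMC. After 24 h, parallel cultures were fixed with 10% TCA, stained with 0.1% sulforhodamine B and read at 560 nm. Gain or loss of signal was fitted relative to DMSO.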

The target of assay [18] is human CYP19A1, CYP19A1 (gene 1588) (UniProt P11511). The assay is described as follows: NVS_ADME_hCYP19A1: NovaScreen (NVS) CYP450-related Enzyme Activity (ADME) Assay for human CYP19A1 (AID 2283098; active = hit-call score of the fitted dose curve at least 0.9, where 1 is the maximum;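 as to AC50: potency for inhibitors seen as loss of fluorescent enzyme signal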). Summed up: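 Fluorescence intensity read-out; activity taken as signal loss relative to acetonitrile vehicle. Extracted enzyme, specific substrate, no cells, 0.5 h exposure. Duplicate single-point screen at 10 uM, then concentration–response follow-up for actives.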

The target of assay [19] is human CYP2A6, CYP2A6 (gene 1548) (UniProt P11509). Description: NVS_ADME_hCYP2A6: NovaScreen (NVS) CYP450-related Enzyme Activity (ADME) Assay for human CYP2A6 (AID 2283099; active = hit-call score of the fitted dose curve at least 0.9, where 1 is the maximum). Summed up:
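Recombinant human CYP2A6 from insect cells was incubated with chemical for 0.5 h and activity read by fluorescence. Single-concentration duplicates at 10 uM preceded concentration-response testing to 20 uM, with activity referenced to acetonitrile.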

The target of assay [20] is human CYP1A1, CYP1A1 (gene 1543) (UniProt P04798). Description: NVS_ADME_hCYP1A1: NovaScreen (NVS) CYP450-related Enzyme Activity (ADME) Assay for human CYP1A1 (AID 2283100; active = hit-call score of the fitted dose curve at least 0.9, where 1 is the maximum). Summed up: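 Compounds first went through duplicate single-concentration testing at 10 uM against purified CYP1A1. Those passing a threshold such as 30% inhibition entered singleton dose-response, highest concentration 20 uM. Signal was fluorescence measured after 1 hour.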

Values joined by “and” are separate entries in the source; they are usually repeats but may differ in a detail not shown here. Identical values can stand only once. Records with an inconclusive call do not appear. Some structures have more than one record in an assay (separate samples or runs), and their calls can disagree. Active and inactive are the calls of the source. The calls were made as follows, unless noted: active = hit-call score of the fitted dose curve at least 0.9, where 1 is the maximum; inactive = score below 0.9.

In general, AC50 refers to the concentration giving half of the maximal activity seen.

E-selectin (Homo sapiens), sequence (P16581 whole entry, looked up): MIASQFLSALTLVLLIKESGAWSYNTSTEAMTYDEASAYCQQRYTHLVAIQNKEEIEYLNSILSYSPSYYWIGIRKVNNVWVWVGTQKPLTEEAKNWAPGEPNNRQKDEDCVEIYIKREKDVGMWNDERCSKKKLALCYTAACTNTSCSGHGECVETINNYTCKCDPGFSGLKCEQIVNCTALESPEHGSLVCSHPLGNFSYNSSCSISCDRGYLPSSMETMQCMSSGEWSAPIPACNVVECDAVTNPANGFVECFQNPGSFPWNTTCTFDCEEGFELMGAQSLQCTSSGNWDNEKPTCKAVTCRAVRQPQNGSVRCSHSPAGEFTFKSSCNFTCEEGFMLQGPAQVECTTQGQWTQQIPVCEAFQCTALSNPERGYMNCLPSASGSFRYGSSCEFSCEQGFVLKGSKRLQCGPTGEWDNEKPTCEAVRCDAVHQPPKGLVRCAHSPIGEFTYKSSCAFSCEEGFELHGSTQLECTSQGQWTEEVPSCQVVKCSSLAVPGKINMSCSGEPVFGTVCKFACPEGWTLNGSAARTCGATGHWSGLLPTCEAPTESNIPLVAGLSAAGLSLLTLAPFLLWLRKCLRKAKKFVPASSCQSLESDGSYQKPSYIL
human CYP19A1, CYP19A1 (gene 1588), sequence (P11511 whole entry, looked up): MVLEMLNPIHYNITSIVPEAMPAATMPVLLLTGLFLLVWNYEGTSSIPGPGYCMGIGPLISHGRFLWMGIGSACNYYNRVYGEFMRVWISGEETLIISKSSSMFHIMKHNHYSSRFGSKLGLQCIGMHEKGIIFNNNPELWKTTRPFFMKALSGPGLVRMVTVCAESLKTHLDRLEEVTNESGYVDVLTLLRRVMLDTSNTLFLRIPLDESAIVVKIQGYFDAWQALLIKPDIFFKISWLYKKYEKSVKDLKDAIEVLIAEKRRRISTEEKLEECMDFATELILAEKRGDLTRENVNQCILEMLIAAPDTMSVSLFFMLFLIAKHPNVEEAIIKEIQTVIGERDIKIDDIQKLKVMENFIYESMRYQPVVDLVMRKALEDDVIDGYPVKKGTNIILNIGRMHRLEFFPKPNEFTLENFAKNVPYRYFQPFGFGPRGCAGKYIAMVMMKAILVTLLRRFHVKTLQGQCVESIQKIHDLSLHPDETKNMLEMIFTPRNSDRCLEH
Tumor necrosis factor (Homo sapiens), sequence (P01375 whole entry, looked up): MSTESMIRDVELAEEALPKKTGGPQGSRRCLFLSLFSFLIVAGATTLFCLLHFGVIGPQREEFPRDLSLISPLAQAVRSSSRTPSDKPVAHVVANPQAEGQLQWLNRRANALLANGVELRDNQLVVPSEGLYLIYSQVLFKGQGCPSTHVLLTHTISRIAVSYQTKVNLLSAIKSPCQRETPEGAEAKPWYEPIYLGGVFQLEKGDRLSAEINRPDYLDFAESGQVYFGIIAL
human CYP1A1, CYP1A1 (gene 1543), sequence (P04798 whole entry, looked up): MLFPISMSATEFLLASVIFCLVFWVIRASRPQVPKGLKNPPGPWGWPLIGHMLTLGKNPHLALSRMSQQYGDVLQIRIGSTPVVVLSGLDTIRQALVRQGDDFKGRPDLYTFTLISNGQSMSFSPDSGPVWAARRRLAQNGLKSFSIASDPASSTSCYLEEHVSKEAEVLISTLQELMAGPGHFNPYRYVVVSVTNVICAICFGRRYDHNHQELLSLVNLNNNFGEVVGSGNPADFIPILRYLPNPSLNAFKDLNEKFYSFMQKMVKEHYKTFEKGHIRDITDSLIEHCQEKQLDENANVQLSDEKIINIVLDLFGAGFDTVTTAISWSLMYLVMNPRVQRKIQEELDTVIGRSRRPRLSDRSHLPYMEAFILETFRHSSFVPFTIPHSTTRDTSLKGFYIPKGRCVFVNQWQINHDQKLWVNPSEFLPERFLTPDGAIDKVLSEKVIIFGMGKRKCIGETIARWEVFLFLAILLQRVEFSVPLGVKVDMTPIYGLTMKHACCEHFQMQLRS
human CYP2A6, CYP2A6 (gene 1548), sequence (P11509 whole entry, looked up): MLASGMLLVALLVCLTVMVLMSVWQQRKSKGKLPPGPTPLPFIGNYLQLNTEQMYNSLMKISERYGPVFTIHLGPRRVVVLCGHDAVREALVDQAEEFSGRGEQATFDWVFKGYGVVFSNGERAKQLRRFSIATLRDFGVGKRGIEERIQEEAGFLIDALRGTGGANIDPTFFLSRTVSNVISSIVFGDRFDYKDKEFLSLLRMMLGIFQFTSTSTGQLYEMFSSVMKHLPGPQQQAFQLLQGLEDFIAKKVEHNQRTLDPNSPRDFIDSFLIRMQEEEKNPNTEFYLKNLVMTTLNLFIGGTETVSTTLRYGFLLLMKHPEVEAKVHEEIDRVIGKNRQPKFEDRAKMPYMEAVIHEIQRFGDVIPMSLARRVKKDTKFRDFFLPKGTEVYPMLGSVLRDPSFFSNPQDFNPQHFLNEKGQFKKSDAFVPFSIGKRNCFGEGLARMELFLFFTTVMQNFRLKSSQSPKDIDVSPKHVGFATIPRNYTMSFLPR

On to `O=C(O)C(F)(F)C(F)(F)C(F)(F)C(F)(F)C(F)(F)C(F)(F)C(F)(F)F`, for which the result in [1], in assay [2], in [3], in [4], in [5] and in assay [6] was inactive. Further, the result in assay [7], in assay [8], in assay [9], in assay [10], in assay [11] and in assay [12] was inactive. Moreover, the result in assay [13], in assay [14], in assay [15], in assay [16], in assay [17] and in [18] was inactive. Moreover, the AC50 in assay [3] is 35.5 µM (active) and 27.5 µM (active); in assay [6], 9.76 µM (active); in assay [15], 44.3 µM (active).

Take `CCOc1nc(NC)nc(NC(=O)NS(=O)(=O)c2ccccc2C(=O)OC)n1`: the result in assay [1], in assay [2], in [3], in assay [4], in [5] and in [6] was inactive. For the same compound, the outcome in assay [7], in [8], in assay [9], in assay [10], in assay [11] and in assay [12] was inactive. Besides, the outcome in assay [13], in [14], in assay [15], in assay [16] and in assay [17] was inactive.

As for `CNC(=O)CSP(=S)(OC)OC`, the outcome in assay [1], in [2], in [3], in assay [4], in [5] and in assay [6] was inactive. Further, the outcome in assay [7], in [8], in [9], in [10], in assay [11] and in assay [12] was inactive. Besides, the outcome in [13], in [14], in assay [15], in assay [16], in assay [17] and in [18] was inactive. Moreover, the AC50 in [19] was 4.5 µM (active).

As to `OCCOc1ccccc1`, the outcome in assay [1], in assay [2], in assay [3], in assay [4], in assay [5] and in assay [6] was inactive. Moreover, the outcome in assay [7], in [8], in assay [9], in [10], in [11] and in assay [12] was inactive. The outcome in assay [13], in assay [14], in [15], in [16] and in assay [17] was inactive.

For the compound `CC(C)(C)C(O)/C(=C\c1ccc(Cl)cc1Cl)n1cncn1` (stereo not drawn), the AC50 was 33.2 µM (active) in assay [1]; 30.5 µM (active) in assay [2]; 994 nM (active) in assay [3]; 20.6 µM (active) in assay [4]; 27.6 µM (active) in assay [7]; 27.5 µM (active) in assay [8]. For the same compound, the concentration at half-maximal activity (AC50) was 25.6 µM (active) in assay [9]; 15.8 µM (active) in [10]; 31.8 µM (active) in assay [11]; 27.3 µM (active) in [12]; 32.2 µM (active) in assay [15]; 29.2 µM (active) in assay [16]. Further, the AC50 in [17] was 29.9 µM (active); in [18] it was 4.73 µM (active); in assay [20] it was 705 nM (active). Further, the outcome in assay [5], in assay [6], in assay [13] and in [14] was inactive.
